MBNL1 CUG block: MBNL1-poly(CUG) RNA binding inhibition; actives 0.036% (n = 280,000); Potency, µM (doses to about 57.5 µM), usual class: inhibitors; AID 2675; Q9NR56; TR-FRET MBNL1-His/biotin-(CUG)12 binding, 665/545 ratio; active = well fitted inhibition curve with a large enough effect in the signal ratio, with a control signal flat, not every such curve was filed as active; inconclusive = small, poorly fitted or top-dose-only effect, or effect the other way, or a change in a side signal; inactive = no such curve, though single readings can be large or run the other way; the % refers to the signal ratio
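His-tagged MBNL1 binding to biotinylated (CUG)12 RNA was measured by TR-FRET using terbium anti-His antibody (0.055 ng/ul final) and streptavidin-XL665 (5 nM final). Compounds were titrated 92 nM to 58 uM; 60 min at room temperature.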
Six1-Eya2 inh: inhibitors of human Six1/Eya2 interaction; AlphaScreen GST-Six1/His-Eya2 binding, biochemical; active compounds read low; activity change, % (test concentration not listed); actives 0.56% (n = 360,000); AID 651725; in the data active = activity change below about -65%; inconclusive = mostly about -30% to -63%
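Compounds are tested against tagged Six1 and Eya2 proteins bridged by glutathione donor and nickel acceptor beads; after a one-hour incubation at 37 °C without light, AlphaScreen emission is recorded.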
Gal4-VP16 FLuc: Gal4-VP16 reporter inhibition counter-screen. actives 3.5% (n = 310,000). AID 2546. Drosophila S2 Gal4-VP16 UAS-luciferase, luminescence, 20 h. Potency, µM (top dose mostly 53.6 µM), most hits filed as inhibitors;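 note: Gal4-VP16 expression switched on by copper sulfate through the metallothionein promoter; nearly all actives have a fitted effect of over 50% in size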
RORgamma inh: ROR gamma (mouse) transcription inhibition; Potency, µM (series often up to 53.6 µM), usual class: inhibitors; Drosophila S2 Gal4-RORgamma UAS-luciferase reporter, 20 h; actives 5.4% (n = 310,000); P51450; AID 2551; note: nearly all actives have a fitted effect of over 60% in size
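Stably transfected Drosophila Schneider cells are the test system, with ROR gamma fused to Gal4 and luciferase under UAS control; luminescence is read after 20 hr of 700 uM copper sulfate induction at ambient temperature.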
CBFb RUNX1 block: blocks binding between human CBF-beta and RUNX1; Q01196+Q13951; AlphaScreen CBFb-His/RUNX1-biotin binding, biochemical; Potency, µM (doses to about 59.8 µM), usual class: inhibitors; AID 1477; 230,000 tested, under 10 active
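Proteins preincubated together for 20 min at RT before compound addition; 15 min later, nickel and streptavidin beads were added and left 90 min prior to AlphaScreen measurement.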
CtBP-E1A inh: blocks the CtBP interaction with E1A; activity change, % (test concentration not listed); actives 0.49% (n = 340,000); AlphaScreen GST-E1A/His-CtBP binding, 1536-well; active compounds read low; in the data active = activity change below about -65%; inconclusive = mostly about -30% to -63%
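Protein mix (5X: 125 nM each GST-E1A, His-CtBP) was incubated with pinned compound 2 h at 37 deg C in dark, in 50 mM Tris pH 8.0 buffer with 300 mM NaCl. Glutathione donor and nickel acceptor beads followed; AlphaScreen signal read after 1 h.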
Numbers stand for hits; – = inactive; ? = inconclusive; · = no result shown; [ ] = remark or other dose. Hits are enriched below; roughly 5.5% of the tested compounds scored in any of these assays. Unless noted, calls come from the whole dose curve; as a rule, active = well fitted curve in the direction sought with a large enough effect; inconclusive = small, poorly fitted or top-dose-only effect, or another doubt; inactive = no such curve, though single readings can be large; an effect the other way counts as inactive or inconclusive.

SMILES	MBNL1 CUG block	Six1-Eya2 inh	Gal4-VP16 FLuc	RORgamma inh	CBFb RUNX1 block	CtBP-E1A inh
Cc1csc(SCC(=O)c2cc(C)n(Cc3cccs3)c2C)n1	–	–	8.91µM	6.31µM	–	–
C=CCN1C(=O)C(CCCC)NC1=S (centres undefined)	–	–	?	?	–	–
c1ccc2c(N3CCNCC3)nc(-c3ccoc3)nc2c1	·	·	–	–	·	·
Cc1cccc(Cn2c(Cc3ccccc3)nc3ccccc32)c1	–	–	4.5µM	3.2µM	–	–
COc1ncc2nc(-c3cccs3)c(=O)n(-c3ccccc3)c2n1	·	·	–	–	·	·
N/C(=N\OC(=O)c1ccc(=O)n(Cc2ccccc2)c1)c1ccccn1	–	–	–[10 µM]	–	–	–
c1ccc(-c2cc(-c3nc(-c4ccccn4)no3)c3ccccc3n2)cc1	·	–	·	·	·	–
CCOCCCNC(=S)NNC(=O)CCn1nc(C)c(Br)c1C	–	–	3.16µM	1.41µM	–	–
CC12CCC(c3nnc(SCc4ccc(Cl)cc4)nc31)C2(C)C (centres undefined)	–	–	–	?	–	–
C/C(=N\OCC(=O)N/N=C/c1ccc(C)cc1O)c1cccs1	–	?	2.82µM	0.501µM	–	?
CC1CCCCC1NC(=O)CCCCn1c(=O)[nH]c2ccsc2c1=O (centres undefined)	–	–	–	–	·	–
Cc1cccc(-c2nc3ccccc3c(=O)n2NC(=O)/C=C/c2ccc([N+](=O)[O-])cc2)c1	?	–	–	?	–	-81
C/C(=C\C(=O)c1ccc(C)cc1)Nc1ccc(N2CCOCC2)cc1	–	·	–	–	–	·
O=C(NNc1c(F)c(F)cc(F)c1F)C1CCN(S(=O)(=O)c2ccccc2F)CC1	·	–	·	·	·	–
Nn1c(-c2cccc([N+](=O)[O-])c2)nc2ccccc2c1=O	?	–	–	–	·	–
COc1cccc(C2=NN(C(=O)c3ccccc3)C(O)(C(F)(F)F)C2)c1 (centres undefined)	–	–	?	10µM	–	–
COC(=O)N/N=C/c1sc(N2CCCCC2)nc1-c1cccs1	?	–	0.79µM	10µM	–	–
CCc1c(C(=O)NNC(=S)NCCc2ccccc2)csc1C	–	–	?	?	–	–
CCOc1ccccc1N(C(=O)CNC(=O)c1ccco1)C(C(=O)NC1CCCC1)c1ccncc1 (centres undefined)	–	–	–	–	·	–
COc1cc(CCCN2C(=S)NC[C@@H]2Cc2ccccc2)cc(OC)c1OC	–	–	?	10µM	–	–
Cc1ccc(NS(=O)(=O)c2ccc(C(=O)N3CCN(S(=O)(=O)c4ccccc4)CC3)cc2)cc1	·	–	·	·	·	–
Cc1cccc(NC(=O)CCC(=O)c2cccs2)n1	·	–	·	·	·	–
Nc1ncc([N+](=O)[O-])c(N2CCCCCC2)n1	–	–	–	11µM	·	–
C[C@@H]1CN([C@@H](C)CO)C(=O)c2c(c3ccccc3n2C)-c2ccccc2CO[C@H]1CN(C)C(=O)[C@H](Cc1ccccc1)N(C)C	·	–	·	·	·	–
O=C(CCc1ccccc1)NC(=S)Nc1ccccc1[N+](=O)[O-]	?	–	11.2µM	10µM	·	–
SMILES	MBNL1 CUG block	Six1-Eya2 inh	Gal4-VP16 FLuc	RORgamma inh	CBFb RUNX1 block	CtBP-E1A inh
COc1cc(OC)cc(-c2nnc(SCc3ccc(C(=O)O)cc3)o2)c1	–	–	–	–	·	–
O=C(O)c1ccccc1N=Nc1c(O)[nH]c2ccc([N+](=O)[O-])cc12	–	-72	–	–	·	-85
Cc1c(CNC(=O)C2CCC(=O)N(CCc3ccccc3)C2)cnn1C (centres undefined)	–	–	–	–	·	–
O=C(NC1=NCCS1)C1COc2ccccc2O1 (centres undefined)	–	–	4.47µM	6.31µM	–	–
S=C(Nc1ccccc1)Nc1nc2ccccc2n1CCOc1ccccc1	–	–	7.1µM	1.1µM	?	–
Brc1ccc(/C=N/Nc2ccc3ccccc3n2)cc1	–	–	?	7.9µM	–	–
FC(F)Oc1ccc(/C=N/n2c(Cc3ccc(Br)cc3)n[nH]c2=S)cc1	–	–	?	8.91µM	·	–
O=C(Nc1nc(-c2ccccn2)cs1)c1ccc(Br)s1	–	?	1.3µM	1.3µM	–	-71
Cc1ccccc1-n1c(-c2csc(C)c2C)n[nH]c1=S	–	–	6.31µM	2.82µM	–	–
